# Laboratory results from PubChem BioAssay (EPA / NIEHS).
# The source made the active and inactive calls. How the source made its calls: active means hit-call score of the fitted dose curve at least 0.9, where 1 is the maximum; inactive means score below 0.9.
# Read-out: cysteine-aspartic acid protease (CASP8), CASP8 (gene 841)
# Experiment: LTEA_HepaRG_CASP8: Life Technologies and Expression Analysis (LTEA) Assay for cysteine-aspartic acid protease (CASP8) using HepaRG (AID 2283480)
# Settings: mRNA level, 48 h; actives raise or lower the signal
# Protocol: LTEA_HepaRG is a cell based, multiplexed-readout assay that uses HepaRG, a human liver cell line, with measurements taken at 48 hours after chemical dosing on a 96-well plate.LTEA_HepaRG_CASP8 is one of 102 assay component(s) measured in the LTEA HepaRG cell culture assay. It is a marker of Cell proliferation, survival, death.Data from the assay component LTEA_HepaRG_CASP8 was analyzed into 1 endpoint. This assay endpoint, LTEA_HepaRG_CASP8, was analyzed with bidirectional fitting relative to DMSO as the negative control and baseline of activity. Using a type of inducible reporter, measures of mRNA induction for gain or loss-of-signal activity can be used to understand regulation of transcription factor activity. To generalize the intended target to other relatable targets, this assay endpoint is annotated to the protease intended target family, where the subfamily is cysteine protease.
# A total of 1060 chemcials from the ToxCast library were tested in eight-point concentration-response experiments. Cell culture and cytotoxicity assays were conducted at Thermo Fisher Scientific's Custom Services facility (Madison, WI). A single lot of human HepaRG cells (Thermo Fisher Scientific, Frederick, MD) was used for the cell culture experiments. 96-well format collagen type I coated plates of human HepaRG cells were prepared using established methods. Briefly, cryopreserved HepaRG cells were thawed, plated at a density of approximately 100,000 cells/well in HepaRG Thaw, Plate, and General Purpose media (HPRG770, Thermo Fisher Scientific), and incubated for 48 hours. 0.5% DMSO was selected as vehicle control to balance the requisite need of DMSO in HepaRG cultures to maintain differentiation (for example, baseline metabolism, proportions of hepatocytes vs. cholangiocytes), while enabling further hepatic receptor pathway activation (for example, PXR and CAR) in response to chemical exposure. 48 hours after plating, the culture medium was replaced with HepaRG Serum-Free Incudtion Media. Cells were exposed to each test chemical in duplicate and maintained in CO2 incubators for another 48 hours. Chemical plates were thawed to room temperature and 200x concentrations of treatment groups were prepared. 8-point conentration-reponse curves were made with the highest exposure at 100 uM, followed by half-log dilutions, all in 0.5% DMSO. Each test plate contained variouse controls, induction positive controls (1mM phenobarbital), cytotoxicity positive controls ([…] aflatoxin B1), vehicle controls (0.5% DMSO), and total lysis controls (0.5% DMSO). Cell morphology images were taken using an Essen IncuCyte FLR automated microscope, with six 96-well plates imaged in about 24 minutes. Images were captured and exported and JPEG files. Spent culture media was transfered to black-well plates for the LDH assay, and remaining media was sorted at -80 C for later use. Cells were treated with RLT buffer and frozen until shipped for gene expression analysis. Total RNA was isolated from the cell suspension in 75 uL of Buffer RLT (Qiagen, Germantown, MD 20874) by Quintiles/Expression Analysis (Durham, NC) using a custom isolation procedure. Total RNA from each plate well was transferred to a preamplification plate. Fluidigm's 96.96 Dynamic ArrayTM (Fluidigm, Amsterdam, the Netherlands) technology was used for gene expression analyses by quantitative reverse transcription polymerase chain reaction (qRT-PCR, performed by Quintiles/Expression Analysis, Durham, NC)89. Standard TaqManTM Assays (Applied Biosystems/ThermoFisher Scientific, Foster City, CA) were used to assess the expression of 93 genes selected based on their selectivity and sensitivity to important hepatic receptors known to be modulated by environmental chemicals; importance in human hepatocyte functionality; and hepatotoxicity. […]
Structure (SMILES),outcome,AC50
COc1ccccc1N,inactive,
CC(C)O.CC(C)O.OCCN(CCO)CCO.OCCN(CCO)CCO.[Ti],inactive,
OCCN(CCO)CCO,inactive,
CN(C)C(=S)S,inactive,
CCCCCCCCCCCCc1cccc(S(=O)(=O)O)c1,inactive,
Oc1cc(Cl)c(Cl)cc1Cl,inactive,
Clc1cccc(Cl)c1,inactive,
Clc1cccc(Cl)c1Cl,inactive,
CC(C)(C)c1ccccc1O,inactive,
Oc1c(Cl)cc(Cl)cc1Cl,,50 µM (active)
O=C(O)C1(c2ccc3c(c2)OC[C@H](Cc2ccc(-c4ccccc4)cc2)[C@H]3O)CCCC1,inactive,
N#Cc1cccnc1,inactive,
Cc1cc(C)cc(C)c1,inactive,
O=C(N[C@H]1CN2CCC1CC2)c1ccc2c(c1)OCCO2,inactive,
